In all, about 1,800 sequences were measured (“median log2 fold change of GCK-ALFA target abundance (FLAG IP / Myc IP barcode read proportion)”: median about 0.14, lowest 2% from about -0.84 on). This excerpt belongs to a sample that is enriched for the lowest values.
B1: traf2_out_20_38_2040 (protein)
chain: EEEKEEEERLLEIAKKATEVADKTEAWVEEKLAAGVSPEEIIAETKKLITEKLAAIGKEEEAKELIERLDTLAAAGEVRRGVVLVMARAAAIVYQKEQEE
B2: traf2_out_20_3_2223 (protein)
chain: EELKREIEEELRKIEELLEKAKPLLPEEDYKKLKELLEKAREALETDLTDALVYLSELRRLALELAQEARAAGNEELAKLLEEMAERANRAAGLVLKAIE
B3: traf2_out_14_166_1275 (protein)
chain: MSPEEIERIRKIVDELEPLTDAAVARLEAILAANADKLTPEQLARVRALLDLARRNIGSSAINAIREIAAIFAAAGLAEAAAAARALADELEAKLKELNK
B4: traf2_out_18_167_1835 (protein)
chain: EEEKEKKRNELLDEMIDISEHYRAAIEYLELLAKDPKEAEAKKEEYMKKIDKDPELVAKIKEVLALPDEERKKAAKALADEVYDERQKKMQELWDKREAV
B5: traf2_out_20_38_2012 (protein)
chain: SEEEKEKEKEEKLIEHANEAYDRAEAWVAALQAAGKSVAEIAAEAKKRIRELLTAHGLEEEAEELIEDVDRVLDSPDAERLIVQILARAETLVFQKELQK
B6: traf2_out_13_95_1095 (protein)
chain: SAEVAAKINAIADKMLDEVLKILEELLKKMEKAGKLVEEVKEALDLAEKRSINEAIHLLKELAKKYPEFKEEFEEAIKKIEEIKREAGREVAKILKEEEE
B7: traf2_out_15_48_1341 (protein)
chain: SVEELRAVASEIADEIDAAKDAVAAELEALRPSAAPEQRAPLAEAIDAARHGRGQNTVLALLDRLEPLLAPEQAARVAALRDRLRAVVRAASARMAEVLK
B8: traf2_out_18_3_1931 (protein)
chain: SEEERKEVSDKIDEIVDDARARAERELERAREELPEKREEIDRLRAALEAGAAPFGILDALAELYEEAGKEEEAKEIEEYLSEKRKEMQELVDEYEKLIK
B9: traf2_out_11_169_847 (protein)
chain: EQEEKNRQIIDKALELEDKAKEELKKHALALAREAGLDVAEVEAIFEKHKGKSLSAIAAALIRWFREQGKEEAAAAVEAKYEELKEEINKKMTEFLKELE
B10: traf2_out_11_169_812 (protein)
chain: EEKEKNRKINDFALELNDEAKKELLKHAKALAKKAGLDVAEVEAIFEKHKNSSLSAVAAALIAYFKSKGKEEEAAAVLAKYEELKEEINKKVTEKIKELE
B11: traf2_out_17_178_1659 (protein)
chain: NKEEARAEISAATDELIDLTEATADRLLAILEADGTASPEELAALREARRLGSATTTRALMEAAVPRSPRSAEVAALLDDFTKRSGELAKKIAEAYKKYE
B12: traf2_out_8_174_2574 (protein)
chain: SERERLRIVSEVLTEFADILDEAEERLEALKDLPLEELRKESQKILDEALKRIDEIEERRVKEVDEETAELIRRAARSAKQQLRNMVEGTIKRKELREKA
B13: traf2_out_11_169_824 (protein)
chain: AEAERNRKINDKALELNDKAKEKLKEFALELAKKAGLDVEEVKAIFEKHKGASLSAIAAALIEYFRSKGKEEEAEAVLKKYEELKDEINKEMAKFLKELE
B14: traf2_out_12_165_941 (protein)
chain: SMRERTEEIVRRAEEEIRRIADAAIAEIRANPDLTPEEVAALRERAVDEMVEVRQRALNELYKAGASIDELAEASERLRRVFDEARARLDAAAAEHLAAR
B15: traf2_out_11_169_848 (protein)
chain: EEEEKNRKIIDKALELNDKAKEELRAHALALAKKAGLDTAAVEAIFEANKGKSLSAVAAALIAWFKAQGKDAEAAAVEAKYEELKEKINKEMTKFLKELE
B16: traf2_out_6_169_2491 (protein)
chain: SMAEELKKEAERHLKTAKELYEIAKTIYNQAINNKNYENIDDYIEALETIKNAYKHHYDKAIEYYKKLGNEEEAEKLEKEKEKKLKEIDEMIKKLKELKK
B17: traf2_out_14_17_1291 (protein)
chain: DIIEKLEEILKTAKELAKKYPELKLELTQLERKAESALVLAEMYEEDPSYKPELIQGLKNLIKLAKEVAEKLKPISAEAVKKLEEMEETAKEILKEVEAE
B18: traf2_out_20_3_2179 (protein)
chain: EELEEELEEELEEALELIKEAAKLADEETAKKLEELAERLKESRELSYEDRLVELSEIRRELLELAEAAKAAGKEELAAVLEEAAEELNEAMNLVYEIIE
B19: traf2_out_20_38_2003 (protein)
chain: SEEEEEERKLEEIIEVANEAYDEATERIAAMVAAGKTVEEIAAEVRAEVTRLLDAAGLEEERDELLADIDRALASPNALRLFARILARARALVKQKELNK
B20: traf2_out_20_38_2002 (protein)
chain: SMEEEEEERLKEIIDVANEAYDEATERIEALRAAGKSVEEIAAIVRAEVAELLDAAGLEEERDELLADIDRALSSPDALRLFARILARARALVKQKELNE
B21: traf2_out_13_95_1094 (protein)
chain: SKEVAEKIMEIADKMLDESLEVLKKLLEEMKKKGKLEEEIKEVLELAENQSINEAIHKLKELAKKYPEVKELLEKAIEELEEIRRKAGKEVAKILKEEKE
B22: traf2_out_8_174_2572 (protein)
chain: DEEKRLKVVADFSTEMADILDEFEEELKKASDLPLEELKKKAEELKKEALEKIDKLKKEWEAKVDEETAKLVQRAANSAKQQIENMAKGAILRKELEDAA
B23: traf2_out_16_177_1462 (protein)
chain: ELDKIMDRIVVLSKIKRAAEYAIENKKEEAEKYLKEAEKEAEEAGDEEGLKKIKELKELMEKNTEEAKKKLKELAKEAQKEAGKLVDEAEALLKARAAAE
B24: traf2_out_20_38_2031 (protein)
chain: SEEEEEKKRLEEAIKVANDAYDRYTERFAALRAAGRTVEEMAAETRAEVRELLTAAGLEEEAEELIADIDLALGSPEAERLLVRILARAEALVWQKKKNE
B25: traf2_out_11_169_830 (protein)
chain: EEAEKNRKINDFALELEEKAKEEFKKFVLELAKEEGLDVEEIKKIFEENKNKSLSAIAAAVIEYFKSKGKEEAAEKVLKKYEELKEKINKEATEKIKELE
B26: traf2_out_6_156_2413 (protein)
chain: MVEKIFEETLKKVEELIKKLSKASEEKKISYISKIAGTVYKALQQLREAGASLEEIKEFSERLKKEIEKLLKEAGLDEKTRNLVLSSVNAVFTVAIEEAK
B27: traf2_out_18_167_1822 (protein)
chain: SAETEAEIERLTDELVRVSEIRRLALLALEALRTDPAAADAARDALIAALNEVPEFRPDAAALRAAPRAELPALLERIAERAQRRAQELYERREELKKKQ
B28: traf2_out_3_89_2308 (protein)
chain: MEERKKTIEEMEKQMEAYVKGFEKSAKFVAKQMLADGMSLDTLRGVLEAAKSALLEVLRETAKERGLSEEEIEKLLKKAEEELNKVVDEVVADAAAKRAA
B29: traf2_out_6_156_2410 (protein)
chain: MVDAIFKEALEKIEKEIKKLSEASEEKKIKYISNIAGTVYRALQQLRDAGASLAEIEAFAKKLKAEIEKKLKEAGLPEDTINLVLSSINAVFDVAIADAK

Target: T1, TRAF2, Q12933
T1 chain: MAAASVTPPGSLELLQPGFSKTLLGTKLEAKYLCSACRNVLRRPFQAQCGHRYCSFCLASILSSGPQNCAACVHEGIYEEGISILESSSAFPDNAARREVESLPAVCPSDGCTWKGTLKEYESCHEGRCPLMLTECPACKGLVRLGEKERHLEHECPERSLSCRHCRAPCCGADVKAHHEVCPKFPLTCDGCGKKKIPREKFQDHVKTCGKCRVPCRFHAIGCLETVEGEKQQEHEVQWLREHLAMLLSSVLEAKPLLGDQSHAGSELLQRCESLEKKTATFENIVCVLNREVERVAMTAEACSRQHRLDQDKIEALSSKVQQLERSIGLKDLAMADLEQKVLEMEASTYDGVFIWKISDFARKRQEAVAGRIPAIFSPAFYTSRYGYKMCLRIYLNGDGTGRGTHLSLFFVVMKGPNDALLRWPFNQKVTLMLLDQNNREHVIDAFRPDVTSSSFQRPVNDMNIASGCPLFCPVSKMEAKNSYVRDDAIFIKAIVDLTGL
Assay: median log2 fold change of GCK-ALFA target abundance (FLAG IP / Myc IP barcode read proportion) (log2 ratio); each designed protein is fused to an ALFA-tag nanobody in HEK293 cells to bring the named protein to FLAG-tagged glucokinase (GCK); Myc marks an untargeted standard; higher = target protein stabilised (more abundant)
Conditions: target protein: 3xFLAG-MCP-GCK-ALFA reporter; HEK293 landing pad (RPLP)
In short: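 HEK293 landing-pad cells received a recombined binder library fused to the ALFA nanobody and were induced with 2 μg mL^−1 doxycycline, then transfected with a plasmid encoding a FLAG-tagged target and a Myc-tagged standard. Lysates were collected after 48 h for anti-FLAG and anti-Myc immunoprecipitation, and the circular RNA barcodes were reverse transcribed, amplified and sequenced. Target abundance for each binder is the median log2 ratio of FLAG to Myc barcode read proportions. Barcodes had to reach a proportion of at least 10^−7 in both replicates, each binder needed at least 3 barcodes per replicate, a pseudocount of 10^−6 was applied, and the two replicates were pooled.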

Row | Binder | median log2 fold change
1 | B1 | 0.281
2 | B2 | 0.163
3 | B3 | 0.268
4 | B4 | 0.297
5 | B5 | 0.283
6 | B6 | -0.132
7 | B7 | 0.194
8 | B8 | 0.304
9 | B9 | -0.218
10 | B10 | 0.302
11 | B11 | 0.0548
12 | B12 | -0.187
13 | B13 | 0.0712
14 | B14 | -0.0195
15 | B15 | -0.138
16 | B16 | -0.373
17 | B17 | 0.128
18 | B18 | -0.145
19 | B19 | -0.767
20 | B20 | -1.43
21 | B21 | -0.0821
22 | B22 | 0.209
23 | B23 | -0.0546
24 | B24 | -0.852
25 | B25 | 0.00164
26 | B26 | 0.231
27 | B27 | 0.336
28 | B28 | -0.103
29 | B29 | 0.298
